Data published in PubChem BioAssay (Tox21).
Results filed as inconclusive are left out. The source made the active and inactive calls. Unless noted, calls come from the whole dose curve; as a rule, active = well fitted curve in the direction sought with a large enough effect in the repeat runs; inconclusive = weak or mixed curves; inactive = no such curve, though single readings can be large; an effect the other way counts as inactive or inconclusive.

Columns and labels:
[1] = qHTS assay to identify small molecule agonists of the TGF-beta/Smad signaling pathway (AID 1346859; active = well fitted activation curve with a large enough effect in the signal ratio in the repeat runs, not every such curve was filed as active; the % refers to the signal ratio; note: series mostly up to about 77 µM)
In short: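 Beta-lactamase reporter activity downstream of Smad binding elements was measured in stably transfected HEK 293T cells; compounds were incubated for 5 hr, substrate for 2 hr at room temperature.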

[2] = molecular target: Thyrotropin-releasing hormone receptor (Homo sapiens) (UniProt P34981); assay: qHTS assay to identify small molecule antagonists of the thyrotropin-releasing hormone receptor (TRHR) signaling pathway (AID 1346877; active = well fitted inhibition curve with a large enough effect in the repeat runs, not every such curve was filed as active; note: series mostly up to about 51 µM)
In short: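 HEK293/TRHR cells, 18 h, 37 °C; Ca2+ dye 2 h; cpd 5 min RT; TRH 1 nM final; fluorescence read 3 min, 1 s intervals; 15 concs, triplicate.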

[3] = molecular target: Thyrotropin-releasing hormone receptor (Homo sapiens) (UniProt P34981); assay: qHTS assay to identify small molecule agonists of the thyrotropin-releasing hormone receptor (TRHR) signaling pathway (AID 1346891; calls by dose curve;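 note: HEK293 cells expressing TRHR with calcium dye readout; series mostly up to about 58 µM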)
In short: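 Overnight-plated (18 h, 37 °C, 5% CO2) TRHR-Hek293 cells; 2 h calcium dye at 37 °C; compound in DMSO; 3-min kinetic fluorescence read.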

[4] = Human pregnane X receptor (PXR) small molecule agonists, qHTS cell viability counter screen (AID 1346977); note: nearly all actives have a fitted effect of over 50% in size
In short: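 After a 5hr pre-incubation, PXR-Luc HepG2 cells received compounds plus positive control in DMSO and were kept 24hr at 37C. Cell viability was quantified by fluorescence from CellTiter-Fluor added for the final hour.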

[5] = Caspase-3/7 induction in HepG2 cells by small molecules, qHTS assay (AID 1346978); note: nearly all actives have a fitted effect of over 15% in size
In short: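 Caspase-3/7 induction was measured by Caspase-Glo 3/7 luminescence (30 min, room temperature) after a 17 hr compound exposure of wild-type HepG2 cells seeded at 2,000 per well and pre-incubated 5 hr.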

[6] = Caspase-3/7 induction in CHO-K1 cells by small molecules, qHTS assay (AID 1346980); note: nearly all actives have a fitted effect of over 15% in size
In short: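 Luminescent Caspase-Glo 3/7 read (30min, room temperature) quantified apoptosis induction. Cells were wild-type CHO-K1, treated with compound for 17hr at 37 C and 5% CO2.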

[7] = Caspase-3/7 induction in HepG2 cells by small molecules, qHTS cell viability counter screen (AID 1346981); note: series mostly up to about 92 µM; nearly all actives have a fitted effect of over 30% in size
In short: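 Fluorescence read-out of live-cell protease activity (CellTiter-Fluor) after 1 hr with reagent. This was measured in the same wells as the caspase-3/7 luminescence, on HepG2 cells exposed to DMSO-dissolved compounds for 16 hr at 37 C.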

[8] = molecular target: Nuclear receptor subfamily 1 group I member 2 (Homo sapiens) (UniProt O75469); assay: Human pregnane X receptor (PXR) small molecule agonists, qHTS assay (AID 1346982); note: nearly all actives have a fitted effect of over 35% in size; note: potency is the fitted concentration of half-maximal effect
In short: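 HepG2 PXR-Luc reporter line, 5% charcoal-stripped FBS; 5 hr pre-incubation, compound (DMSO) 24 hr at 37 C/5% CO2; ONE-Glo 30 min RT; luminescence read-out.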

[9] = Caspase-3/7 induction in CHO-K1 cells by small molecules, qHTS cell viability counter screen (AID 1346979); note: nearly all actives have a fitted effect of over 35% in size
In short: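 Multiplexed with Caspase-Glo 3/7 in CHO-K1 cells, this counter screen added CellTiter-Fluor after 16hr of compound exposure and recorded fluorescence 1hr later.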

[10] = molecular target: Nuclear receptor subfamily 1 group I member 2 (Rattus norvegicus) (UniProt Q9R1A7); assay: Rat pregnane X receptor (rPXR) activation by small molecules, qHTS assay (AID 1346983); conditions: rPXR luciferase reporter cells, One-Glo luminescence, 24 h; max activation: active compounds read high; note: nearly all actives have a fitted effect of over 20% in size
In short: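 Luminescent readout (One-Glo luciferase, 30 min room temperature) followed 24 hr compound treatment at 37 C of rPXR cells plated 2,000 per well and preincubated 5hr; qHTS format with compounds delivered in DMSO.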
% is set by controls: 0 for no effect and ±100 for the full control effect.

Chain of Thyrotropin-releasing hormone receptor (Homo sapiens) (P34981 whole entry, looked up): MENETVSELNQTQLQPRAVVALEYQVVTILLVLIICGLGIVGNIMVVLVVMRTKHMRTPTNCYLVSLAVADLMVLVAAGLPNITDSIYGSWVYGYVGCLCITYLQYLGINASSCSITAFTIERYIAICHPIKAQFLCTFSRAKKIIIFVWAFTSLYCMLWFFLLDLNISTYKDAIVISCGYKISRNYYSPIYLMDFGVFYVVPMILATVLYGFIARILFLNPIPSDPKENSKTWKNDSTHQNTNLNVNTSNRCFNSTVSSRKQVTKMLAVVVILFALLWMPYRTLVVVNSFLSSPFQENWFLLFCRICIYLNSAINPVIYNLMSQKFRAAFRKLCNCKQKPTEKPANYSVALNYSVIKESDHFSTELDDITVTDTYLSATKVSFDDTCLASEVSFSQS
Chain of Nuclear receptor subfamily 1 group I member 2 (Homo sapiens) (O75469 whole entry, looked up): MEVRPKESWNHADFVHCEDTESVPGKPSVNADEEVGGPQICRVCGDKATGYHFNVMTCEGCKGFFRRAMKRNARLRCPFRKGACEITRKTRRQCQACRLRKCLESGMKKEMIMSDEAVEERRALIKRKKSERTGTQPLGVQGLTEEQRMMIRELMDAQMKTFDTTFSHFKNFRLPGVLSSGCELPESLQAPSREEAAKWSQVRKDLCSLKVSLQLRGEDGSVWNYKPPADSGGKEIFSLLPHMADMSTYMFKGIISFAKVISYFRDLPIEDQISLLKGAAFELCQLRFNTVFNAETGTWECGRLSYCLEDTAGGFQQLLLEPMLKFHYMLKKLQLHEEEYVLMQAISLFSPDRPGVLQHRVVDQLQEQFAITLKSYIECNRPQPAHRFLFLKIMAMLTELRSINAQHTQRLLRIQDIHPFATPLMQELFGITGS
Chain of Nuclear receptor subfamily 1 group I member 2 (Rattus norvegicus) (Q9R1A7 whole entry, looked up): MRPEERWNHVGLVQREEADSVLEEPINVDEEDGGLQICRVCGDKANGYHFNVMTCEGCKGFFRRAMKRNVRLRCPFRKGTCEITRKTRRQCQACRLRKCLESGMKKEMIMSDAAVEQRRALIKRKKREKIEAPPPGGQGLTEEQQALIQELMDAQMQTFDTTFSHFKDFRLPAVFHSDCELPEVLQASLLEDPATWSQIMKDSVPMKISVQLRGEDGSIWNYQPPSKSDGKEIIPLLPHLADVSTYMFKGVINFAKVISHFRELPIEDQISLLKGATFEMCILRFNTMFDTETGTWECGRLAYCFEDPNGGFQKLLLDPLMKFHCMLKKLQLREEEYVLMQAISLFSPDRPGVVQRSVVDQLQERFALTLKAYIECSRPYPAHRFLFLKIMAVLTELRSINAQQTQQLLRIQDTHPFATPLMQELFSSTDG

O=S(=O)(O)CCO
inactive: outcome [1] | outcome [2] | outcome [3] | Potency [4] | outcome [5] | outcome [6] | Potency [7] | Potency [8]

CN(C1CCCCC1)S(=O)(=O)c1ccccc1N
inactive: outcome [1] | outcome [2] | outcome [3] | Potency [4] | outcome [5] | Potency [9] | outcome [6] | Potency [7]
active: Potency [8] 27.3 µM

NC(Cc1c[nH]c2ccccc12)C(=O)O (stereo not given)
inactive: outcome [1] | outcome [2] | outcome [3] | Potency [4] | outcome [5] | Potency [9] | outcome [6] | Potency [7] | Potency [8]

O=C(Oc1ccccc1C(=O)O)c1ccccc1O
inactive: outcome [1] | outcome [2] | outcome [3] | Potency [4] | outcome [5] | outcome [6] | Potency [7] | Potency [8] | max activation [10] -2.38%

C=C[C@@H](C)CCC=C(C)C
inactive: outcome [1] | outcome [2] | outcome [3] | Potency [4] | Potency [9] | outcome [6] | Potency [7] | Potency [8]

CC(C)CCC(=O)CCC(C)C
inactive: outcome [1] | outcome [2] | outcome [3] | Potency [4] | outcome [5] | outcome [6] | Potency [7] | Potency [8]

CCCCCN(CCCOC)C(=O)C(CCC(=O)O)NC(=O)c1ccc(Cl)c(Cl)c1 (stereo not given)
inactive: outcome [1] | outcome [2] | outcome [3] | Potency [4] | Potency [9] | outcome [6] | Potency [7] | Potency [8]

CO/N=C(/C(=O)N[C@@H]1C(=O)N2C(C(=O)O)=C(Cn3nnc(C)n3)CS[C@H]12)c1csc(N)n1
inactive: outcome [1] | outcome [2] | outcome [3] | Potency [4] | Potency [9] | outcome [6] | Potency [7] | Potency [8]

CCN1CN(CC)CN(CC)C1
inactive: outcome [1] | outcome [2] | outcome [3] | Potency [4] | outcome [5] | outcome [6] | Potency [7] | Potency [8]

CCOc1ccc(NC(=O)OC(C)C)cc1OCC
inactive: outcome [1] | outcome [2] | outcome [3] | Potency [4] | outcome [5] | outcome [6] | Potency [7]
active: Potency [8] 48.6 µM

COc1ccc(/C=N/NC(=O)c2ccncc2)cc1OC
inactive: outcome [1] | outcome [2] | outcome [3] | Potency [4] | Potency [9] | outcome [6] | Potency [7] | Potency [8] | max activation [10] -2.5%

CC(C)CCCCCCOC(=O)C1CCCCC1C(=O)OCCCCCCC(C)C (stereo not given)
inactive: outcome [1] | outcome [2] | outcome [3] | Potency [4] | Potency [9] | outcome [6] | Potency [7] | Potency [8]

CCCCCCCCCCCCOC(C)=O
inactive: outcome [1] | outcome [2] | outcome [3] | Potency [4] | outcome [6] | Potency [7] | Potency [8]

O=CN1CCOCC1
inactive: outcome [1] | outcome [2] | outcome [3] | Potency [4] | Potency [9] | outcome [6] | Potency [7] | Potency [8]

O=C(O)/C=C/c1ccccc1
inactive: outcome [1] | outcome [2] | outcome [3] | Potency [4] | outcome [5] | outcome [6] | Potency [7] | Potency [8] | max activation [10] -6.4%

c1ccc(CNc2ncnc3nc[nH]c23)cc1
inactive: outcome [1] | outcome [2] | outcome [3] | outcome [5] | Potency [9] | outcome [6] | Potency [7]

O=[Si]=O
inactive: outcome [1] | outcome [2] | outcome [3] | Potency [4] | outcome [5] | outcome [6] | Potency [7] | Potency [8]

O=C1OC(=O)c2cc(Oc3ccc4c(c3)C(=O)OC4=O)ccc21
inactive: outcome [1] | outcome [2] | outcome [3] | Potency [4] | outcome [6] | Potency [7] | Potency [8]

Nc1c(NC/C=C\COc2cc(CN3CCCCC3)ccn2)c(=O)c1=O
inactive: activation [1] -0.0935% [at 15.8 µM] | activity, negative = inhibition [2] -1.01% [at 10.5 µM] | activation [3] -0.0658% [at 11.8 µM] | caspase activation [5] -0.539% [at 19 µM] | caspase-3/7 activation [6] -0.585% [at 19 µM] | activation [8] -1.56% [at 19 µM]

BrC/C=C/CBr
inactive: activation [1] 1.06% [at 15.8 µM] | activity, negative = inhibition [2] 0.461% [at 10.5 µM] | activation [3] 0.238% [at 11.8 µM] | activity change, negative = cytotoxicity [4] 5.06% [at 19 µM] | caspase activation [5] -0.853% [at 19 µM] | caspase-3/7 activation [6] 0.312% [at 19 µM] | activity change, negative = cytotoxicity [7] -3.88% [at 19 µM] | activation [8] -6.32% [at 19 µM]

Nc1ccc(C(=O)OCC(O)CO)cc1 (stereo not given)
inactive: outcome [1] | outcome [2] | outcome [3] | Potency [4] | Potency [9] | outcome [6] | Potency [7] | Potency [8]

CN(C)CCOCCN(C)CCO
inactive: outcome [1] | outcome [2] | outcome [3] | Potency [4] | outcome [5] | outcome [6] | Potency [7] | Potency [8]

CCC(C)N (stereo not given)
inactive: outcome [1] | outcome [2] | outcome [3] | Potency [4] | Potency [9] | outcome [6] | Potency [7] | Potency [8]

CC(C)C(=O)c1ccccc1
inactive: outcome [1] | outcome [2] | outcome [3] | Potency [4] | outcome [5] | outcome [6] | Potency [7] | Potency [8]

OCCCCCCCl
inactive: outcome [1] | outcome [2] | outcome [3] | Potency [4] | outcome [5] | outcome [6] | Potency [7] | Potency [8]

CC1(N)CCC(C(C)(C)N)CC1 (stereo not given)
inactive: outcome [1] | outcome [2] | outcome [3] | Potency [4] | outcome [6] | Potency [7] | Potency [8]

CC(=O)/C=C/c1ccco1
inactive: outcome [1] | outcome [2] | outcome [3] | Potency [4] | Potency [9] | outcome [6] | Potency [7] | Potency [8]
